Only some compounds are listed: those with a hit (about 6.1% of all), similar ones and a draw of the others.
D1 PAM: enhances dopamine response at the human D1 receptor; potentiation, % at 10 µM; P21728; AID 504651; 0.036% of 360,000 active; HEK293 TREx D1 cells, calcium flux, dopamine EC20 potentiation; in the data active = potentiation above about 30%; note: 0% is about no effect
ERG Ets-DNA blk: blocks human ERG Ets domain binding to DNA; fluorescence polarization, His-ERG Ets domain / labelled DNA; Potency, µM (top dose mostly 76.9 µM), inactives show at the top dose FP activity, negative = inhibition, hits mostly inhibitors; 0.028% of 370,000 active; AID 624246; active = well fitted inhibition curve with a large enough effect in the polarisation, with a control signal flat; inconclusive = small, poorly fitted or top-dose-only effect, or effect the other way, or a change in a side signal; inactive = no such curve, though single readings can be large or run the other way; the % refers to the polarisation;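 note: polarization taken with two DNA probes labelled with fluorescein and Texas red; potency is the fitted concentration of half-maximal effect; % of control where 0% means no effect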
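His-tagged ERG Ets domain (1 uM in the protein solution; 300mM KCl, 50mM Tris-HCl, 1mM EDTA, 1mM DTT, pH 7.5) received compound, then a probe mix of 5 nM fluorescein-DNA and 100nM Texas-615-DNA. Fluorescence polarization was read for both dyes.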
DRD3 agonist: agonists of human D3 dopamine receptor | D3R DiscoveRx beta-arrestin cells, luminescence, 90 min | max activation, % | 0.58% of 410,000 active; in the data active = max activation above about 30%; note: 0% is about no effect
Target sequence (P35462 whole entry, looked up): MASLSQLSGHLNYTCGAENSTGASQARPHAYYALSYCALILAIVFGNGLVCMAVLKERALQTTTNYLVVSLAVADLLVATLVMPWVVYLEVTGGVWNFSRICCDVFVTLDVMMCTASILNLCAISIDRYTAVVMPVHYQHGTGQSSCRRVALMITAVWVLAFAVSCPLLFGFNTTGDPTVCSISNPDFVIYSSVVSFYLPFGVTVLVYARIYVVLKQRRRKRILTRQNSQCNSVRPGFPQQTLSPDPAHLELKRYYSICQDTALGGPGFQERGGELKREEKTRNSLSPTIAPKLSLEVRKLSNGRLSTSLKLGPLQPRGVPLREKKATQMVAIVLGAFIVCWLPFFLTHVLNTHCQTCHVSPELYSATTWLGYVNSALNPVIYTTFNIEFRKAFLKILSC
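Agonist-mode cell screen: cells plated at 1500/well and incubated overnight at 37 °C, then exposed to library compounds for 90 min at 37 °C. Detection reagent was added for 30–60 min at room temperature, and luminescence was read.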
D1 antag: blocks dopamine activation of the human D1 receptor; P21728; HEK293 TREx D1 cells, calcium flux, dopamine EC80; active compounds read low; activity change, negative = inhibition, % at 10 µM; 3.2% of 360,000 active; AID 504652; in the data active = activity change below about -30%; note: % is set by controls: 0 for no effect and ±100 for the full control effect
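Inducible Hek293 Trex D1 cells (tetracycline, overnight, 30 C). Calcium dye 30–90 min RT. Antagonist mode: EC80 dopamine added after 180 s compound read.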
D3 antag: D3 dopamine receptor (human) antagonism. P35462. D3R cells, DiscoveRx beta-arrestin luminescence, antagonist mode; active compounds read low. max response, negative = inhibition, %. 2.5% of 360,000 active. AID 652054; in the data active = max response below about -50%; inconclusive = no clear call, values can overlap the other calls; note: % is set by controls: 0 for no effect and ±100 for the full control effect
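Cells expressing the human receptor were seeded at 1500 cells/well, incubated overnight at 37 degrees C in 5% CO2, then exposed to library compounds with dopamine controls for 90 minutes at 37 degrees C before luminescent detection.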
D1 ag: agonists of human D1 dopamine receptor | P21728 | AID 504660 | HEK293 T-REx D1 cells, calcium flux, agonist mode | activation, % at 2 µM | 1% of 360,000 active; in the data active = activation above about 30%; note: 0% is about no effect
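Tetracycline-induced HEK293 TREx D1 cells, force-coupled to calcium signalling, were dye-loaded with a no-wash calcium kit. Compound was pin-added after a 10 s baseline. Fluorescence was read kinetically at 1 cycle/s for 180 s, with calcium rises flagged as agonism.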
Starred values were filed as active, the others as inactive; u = inconclusive; x = not tested or not shown.

SMILES	D1 PAM	ERG Ets-DNA blk	DRD3 agonist	D1 antag	D3 antag	D1 ag
CCOc1ccc2ccccc2c1/C=N\NC(=O)c1ccc([N+](=O)[O-])cc1	14	1%	-5	-11	u	2
Cc1c(C(=O)Nc2ccc(F)cc2)oc2ccc(S(=O)(=O)N3CCC4(CC3)OCCO4)cc12	-4	-1%	65*	0	29	14
COc1cc(NC(=O)Cc2cccs2)cc(OC)c1	15	-7%	4	-33*	15	2
CCS(=O)(=O)c1ncc(Cl)c(C(=O)Nc2ccccc2OC)n1	-2	1%	-10	-25	-64*	5
O=C(/C=C/c1ccccc1[N+](=O)[O-])Oc1ccccc1	6	x	x	-17	x	-3
O=C(/C=C/c1cn(CC(O)CN2CCCCCC2)c2ccccc12)c1cccs1 (stereo unspecified)	-8	6%	-26	-21	5	77*
N#C/C(=C/c1ccc(N2CCOCC2)o1)c1nc2ccccc2[nH]1	1	u	-1	7	25	64*
c1ccc(Cn2c(NCc3ccccn3)nc3ccccc32)cc1	-4	-1%	5	-9	10	0
COc1cc(-c2c(C(=O)c3ccccc3)[nH]c(N)c2C(N)=O)ccc1F	x	x	3	x	21	x
CCOC(=O)C1CCN(C(=O)CN2C(=O)c3cccnc3Oc3ccccc32)CC1	0	11%	1	2	-15	12
CC(C)C[C@H]1CNC(=S)N1CC1CCN(CCCC2CCCCC2)CC1	x	-2%	-46	x	-101*	x
CC/C(=N/N=C(\CC)c1ccccc1)c1ccccc1	-2	-4%	4	-46*	6	0
NC(=O)CSc1nc(-c2ccccc2)c(-c2ccccc2)o1	-3	x	-11	16	-25	-3
COc1ccc(C2CCCN2C(=S)Nc2cccc(C)c2)cc1OC (stereo unspecified)	3	-2%	4	-59*	-4	3
Cc1cc(C)n2nc(SCC(=O)Nc3ccc(S(=O)(=O)N(C)C)cc3)nc2n1	-2	-9%	4	-39*	6	5
O=C1OC2(c3ccccc31)c1cc(I)c(O)c(I)c1Oc1c2cc(I)c(O)c1I	-1	x	-34	-42*	x	411*
CC(C)C(=O)Nc1ccc(-c2csc(-c3ccccc3)n2)cc1	-3	-15%	2	-38*	-11	1
CNC(=O)c1ccc(NC(=O)CCc2c(C)noc2C)cc1	-9	-12%	1	11	-9	2
Cc1nn(-c2ccccc2)c2c1N(CCCC(=O)NCc1ccccc1)C(=O)CS2	1	-3%	5	-9	x	0
O=C(CP(=O)(c1ccccc1)c1ccccc1)Nc1cccc(CP(=O)(c2ccccc2)c2ccccc2)c1	-8	-2%	-19	-1	-16	2
N#CC1=C(N)Oc2cc(O)c(Cl)cc2C1c1ccccc1F (stereo unspecified)	15	4%	2	0	55	166*
CCCN1CCN(C(=O)c2noc3c2COc2ccc(C)cc2-3)CC1	-3	-4%	0	-27	-64*	15
CCN1CCN(c2cc(C)c3cc(NC(=O)c4cncc(Br)c4)ccc3n2)CC1	3	-5%	-11	13	-69*	0
c1ccc2c(c1)CCc1c(-c3ccncc3)n[nH]c1-2	-8	-10%	0	-20	-5	0
CN(C)c1ccc(/C=C2\SC(N3CCCCC3)=NC2=O)cc1	29	-1%	2	-17	0	37*
SMILES	D1 PAM	ERG Ets-DNA blk	DRD3 agonist	D1 antag	D3 antag	D1 ag
O=C(N/N=C/c1cccnc1)c1cccc(NC(=O)c2ccccc2Cl)c1	5	-2%	-7	-4	-7	-1
COc1ccc(C)cc1NC(=O)C1CCCN(S(=O)(=O)c2cnc[nH]2)C1 (stereo unspecified)	x	11%	5	57	-5	3
COc1ccc(-c2cc(C(=O)N3CCOCC3)no2)cc1OC	-11	-10%	-3	-32*	-18	3
COc1ccccc1C(=O)NC(CCSC)C(=O)NCCCSc1ccccc1 (stereo unspecified)	0	0%	1	-1	-14	92*
Cc1[nH]c2ccc(-c3nnc(SCC(=O)NCc4ccco4)n3Cc3ccccc3)cc2c1C	6	-5%	-3	-2	-4	1
Cc1cccc(C(=O)NCC(=O)OC(C(=O)Nc2cc(C(F)(F)F)ccc2Cl)c2ccccc2)c1 (stereo unspecified)	-6	x	x	-30*	x	7
O=C(O)CC1SC(=Nc2ccc(O)cc2)NC1=O (stereo unspecified)	0	-14%	-25	-31*	-19	3
Cn1cc(C=C2C(=O)OC3(CCCCC3)OC2=O)c2ccccc21	-3	7%	5	-30*	11	2
O=C(Nc1cccnc1)c1cc(-c2cccnc2)nc2ccc(Br)cc12	-7	4%	55*	-3	25	0
COc1cccc(C(=O)NCc2ccc3c(c2)OCO3)c1	0	8%	4	9	5	2
COc1cccc(-c2csc(N3CCN(C(=O)Nc4ccccc4OC)CC3)n2)c1	-3	-13%	-5	10	36	0
Cc1cc(C)n(S(=O)(=O)c2ccccc2)n1	4	-2%	4	-6	-4	1
CCN1CCN(Cc2ccc(NC(=O)Nc3ccccc3Cl)cc2)CC1	-1	-7%	-15	-9	-61*	3
Cc1cc(C)cc(C(=O)NCC(=O)OCc2nc(N)nc(Nc3ccccc3C)n2)c1	5	5%	2	-4	10	2
COC(=O)N/N=C/c1cn(Cc2ccc(F)cc2)c2ccccc12	-6	7%	1	-7	0	-1
O=C(CCN1CCc2ccccc2CC1)c1ccc2c(c1)OCCO2	-8	2%	-12	-10	-94*	2
O=C(Nc1sc2c(c1C(=O)NCc1cccnc1)CCCC2)c1cc(=O)c2ccccc2o1	6	7%	7	-2	x	1
